In PubChem BioAssay AID1159580 (chemical genetic matrix, 2015):
About 2,000 (36%) of roughly 5,500 compounds were called active. Not shown: some 18% with an inconclusive outcome. No stated cut-off is given here; in the data, active means normalized growth mostly below about 0.91 (no sharp cut-off); inconclusive means no clear call, values can overlap the other calls; inactive means mostly above about 0.92. This is one part of the list.

Test: chemical genetic growth profiling, strain panel (AID 1159580);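 further: tested at 20 µM; growth read once vehicle control cultures reached saturation at 30 °C; 1 = growth at the plate median or of vehicle wells; lower values mean less growth of the strain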
Details: S. cerevisiae deletion strains, growth OD

Measured: normalized growth

Nc1ncnc2c1ncn2C1C[C@H](O)[C@@H](CO)O1 (stereo partly specified)
inactive: locus YJR043C, strain POL32, active compounds read low 0.996 | locus YJR066W, strain TOR1, active compounds read low 0.853 | locus YKL009W, strain mrt4, active compounds read low 0.987 | locus YKL068W, active compounds read low 0.991 | locus YKL085W, strain MDH1 (second series), active compounds read low 0.997 | locus YKL085W, strain MDH1, active compounds read low 0.997 | locus YKL160W, strain elf1, active compounds read low 1.01 | locus YKL190W, strain CNB1, active compounds read low 0.993 | locus YKR001C, strain vps1, active compounds read low 1.01 | locus YKR026C, strain gcn3, active compounds read low 1.02 | locus YKR091W, strain srl3, active compounds read low 1.01 | locus YLL001W, strain dnm1, active compounds read low 1.02 | locus YLL026W, active compounds read low 1.01 | locus YLL041C, strain sdh2, active compounds read low 1.02 | locus YLR027C, strain aat2, active compounds read low 1.02 | locus YLR039C, strain RIC1, active compounds read low 1.04 | locus YLR058C, strain SHM2, active compounds read low 0.985 | locus YLR102C, strain apc9, active compounds read low 0.999 | locus YLR221C, strain rsa3, active compounds read low 1.01 | locus YLR258W, strain gsy2, active compounds read low 1.01 | locus YLR262C, strain YPT6 (second series), active compounds read low 0.998 | locus YLR262C, strain YPT6, active compounds read low 1.04 | locus YLR268W, strain sec22, active compounds read low 1.04 | locus YLR320W, strain mms22, active compounds read low 1.03 | locus YLR330W, strain CHS5, active compounds read low 0.994 | locus YLR342W, strain FKS1 (second series), active compounds read low 1.02 | locus YLR342W, strain FKS1, active compounds read low 1.03 | locus YLR357W, strain rsc2, active compounds read low 1.01 | locus YLR370C, strain arc18, active compounds read low 1.02 | locus YLR371W, strain rom2, active compounds read low 0.98 | locus YLR384C, strain iki3, active compounds read low 1.01 | locus YLR418C, strain cdc73, active compounds read low 0.966 | locus YML016C, strain PPZ1, active compounds read low 0.997 | locus YML032C, strain rad52, active compounds read low 0.966 | locus YML120C, strain ndi1, active compounds read low 1.01 | locus YML124C, strain tub3, active compounds read low 0.99 | locus YMR058W, strain fet3, active compounds read low 1.02 | locus YMR078C, strain ctf18, active compounds read low 0.993 | locus YMR125W, strain sto1, active compounds read low 1.01 | locus YMR129W, active compounds read low 1.01 | locus YMR205C, strain PFK2, active compounds read low 1.05 | locus YMR223W, strain ubp8, active compounds read low 0.986 | locus YMR231W, strain pep5, active compounds read low 0.991 | locus YMR307W, strain GAS1, active compounds read low 0.988 | locus YNL067W, strain RPL9B, active compounds read low 0.995 | locus YNL071W, strain lat1, active compounds read low 1.02 | locus YNL153C, strain GIM3, active compounds read low 0.987 | locus YNL183C, strain NPR1, active compounds read low 0.855 | locus YNL209W, strain ssb2, active compounds read low 1.01 | locus YNL233W, strain BNI4, active compounds read low 1 | locus YNL248C, strain rpa49, active compounds read low 1.01 | locus YNL250W, strain rad50, active compounds read low 0.987 | locus YNL271C, strain bni1, active compounds read low 0.992 | locus YNL298W, strain CLA4, active compounds read low 0.989 | locus YNL307C, strain MCK1, active compounds read low 1.01 | locus YNL322C, strain KRE1 (second series), active compounds read low 1.02 | locus YNR049C, strain mso1, active compounds read low 1.01 | locus YNR052C, strain pop2, active compounds read low 0.985 | locus YOL012C, strain htz1 0.909 | locus YOL147C, strain pex11, active compounds read low 0.995 | locus YOR001W, strain rrp6, active compounds read low 1.02 | locus YOR061W, strain CKA2, active compounds read low 0.967 | locus YOR069W, strain VPS5, active compounds read low 1 | locus YOR070C, strain gyp1, active compounds read low 0.999 | locus YOR080W, strain dia2, active compounds read low 1.02 | locus YOR083W, strain WHI5, active compounds read low 1.01 | locus YOR106W, strain vam3, active compounds read low 1.01 | locus YOR136W, strain idh2, active compounds read low 1 | locus YOR144C, strain elg1, active compounds read low 0.988 | locus YOR184W, strain ser1, active compounds read low 0.988 | locus YOR231W, strain MKK1, active compounds read low 0.873 | locus YOR265W, strain rbl2, active compounds read low 0.987 | locus YOR270C, strain vph1, active compounds read low 1.03 | locus YOR290C, strain snf2, active compounds read low 1.02 | locus YOR316C, strain cot1, active compounds read low 0.994 | locus YPL051W, strain arl3, active compounds read low 1.01 | locus YPL078C, strain atp4, active compounds read low 1.01 | locus YPL106C, strain sse1, active compounds read low 1.02 | locus YPL240C, strain hsp82, active compounds read low 1 | locus YPL256C, strain CLN2, active compounds read low 0.911 | locus YPR119W, strain clb2, active compounds read low 0.993 | locus YPR141C, strain kar3, active compounds read low 0.988 | locus YPR163C, strain tif3, active compounds read low 1 | locus YPR167C, strain met16, active compounds read low 0.989 | strain wtn01, active compounds read low 1.03
active: locus YLR113W, strain HOG1, active compounds read low 0.845
